This is an account of results in PubChem BioAssay AID2401 (Southern Research Specialized Biocontainment Screening …, 2010).

The campaign covered roughly 2,200 compounds. About 530 (24%) were called active. These entries were drawn from the full list. Results with a measured potency or affinity are listed apart. Values without a mark were called inactive.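 How the source made its calls: active means inhibition above a set limit at one or more concentrations of the dose series; inactive means inhibition under that limit at every dose.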

As usually defined, the inhibition is the relative decrease from the control value, in per cent.

A short description of the experiment: S. Typhimurium nonspecific reporter signal inhibition – Salmonella Typhimurium, GFP fluorescence, counter-screen for PhoP regulon inhibitor project, dose response (AID 2401).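 Further: S. typhimurium with Mg-insensitive nmpC-GFP reporter grown at 10 µM Mg2+; drop in reporter fluorescence reflects general culture growth inhibition.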 The note with it: 4 h; series mostly up to 150 µM; inhibition: at the top concentration. On the technique in general: A counterscreen serves to expose hits that act by an unwanted route or on another target.
On to `NC(N)=Nc1nc(C2COc3ccccc3O2)cs1` (stereo not drawn), for which the “inhibition” value was 35.6%. To `Nc1nc(-c2ccc(Br)cc2)cs1` belongs -12.1%; to `Cc1cc(-c2csc(N)n2)c(C)n1C`, 23.3%.

In the case of `Cc1ccc(-n2c(C)cc(-c3csc(N)n3)c2C)cc1`, the “inhibition” value is 39.9% [at 75 µM]. Then `CN(C(=O)C1CCOC1)c1nnc(-c2ccccn2)s1` (stereo not drawn), with -15.8%; and `COc1ccc(-c2cc(C(=O)Nc3cc(C)n(Cc4ccc(Cl)cc4)n3)no2)cc1OC`, with -13.3%. Regarding `COc1cc(S(=O)(=O)N2CCCCC2)ccc1NC=O`, the “inhibition” value is -0.23%. Regarding `CC1(C)CC2CC(C)(CN2C(=O)COC(=O)c2n[nH]c(=O)c3ccccc23)C1` (stereo not drawn), the “inhibition” value was -15.4%.

As for `O=C1Nc2ccccc2C12OCC1(CO2)COC2(OC1)C(=O)Nc1ccccc12` (stereo not drawn), the “inhibition” value is 15.1%. Then `NCCCCCc1nnc(SCc2ccc(Cl)cc2Cl)o1`, with 16.6%. Then `O=C(Nc1ccc(O)cc1)c1cc2n(n1)C(C(F)(F)F)CC(c1ccco1)N2` (stereo not drawn), with -2.81%; and `O=C(c1cc(-c2cccs2)nc2ccccc12)N1CCN(c2ccccc2O)CC1`, with 16.9%. For `O=C(O)CCc1nn2c3ccccc3n(CCN3CCCCC3)c2nc1=O`, the “inhibition” value is -3.63%.

As for `Cc1ccc(Nc2cc(=O)[nH]c(=O)[nH]2)c(C)c1`, the “inhibition” value was 24.1%. Turning to `O=C(O)C1CCC(N2C(=O)C3CCCCC3C2=O)CC1` (stereo not drawn), the “inhibition” value was -2.47%. To `Cc1cc(C(=O)CSc2nnnn2C)c(C)n1-c1ccc2c(c1)OCCO2` belongs -3.11%. With `Cc1ccc(-c2cc(C(=O)Nc3nccs3)c3ccccc3n2)o1`, the “inhibition” value is 15.4%. Then `O=C(OCc1ccccc1)Oc1cncc(C(=O)O)c1`, with 3.03%; and `C=COC(=O)CSc1snc(SCC(=O)OC)c1C#N`, with -0.38%; and `C=CCSc1ncnc2sc(C)c(C)c12`, with 2.54%. Turning to `COc1ccc(NC(=O)CCNS(=O)(=O)c2ccc3c(c2)CCC(=O)N3)cc1`, the “inhibition” value is -5.16%.

Turning to `CN1CCCC(OC(=O)c2ccc3c(c2)OCCO3)C1` (stereo not drawn), the “inhibition” value was -6.95%. As for `N#Cc1ccc(N=c2ssnc2Cl)cc1`, the “inhibition” value was -3.37%. In the case of `CC(C)(C)n1ncc2c(=O)n(CC(=O)Nc3ccc4c(c3)OCO4)cnc21`, the “inhibition” value is 0.07%.

On to `Cc1ccccc1Cn1c(=N)n(CC(=O)c2ccco2)c2ccccc21`, for which the “inhibition” value is -25%. Turning to `N=c1n(CC(=O)c2ccc([N+](=O)[O-])cc2)c2ccccc2n1Cc1ccccc1`, the “inhibition” value is -6.91%. Then `Cc1ccc(/C=C/c2ccc(=O)n(Cc3ccccc3Cl)n2)cc1`, with -10.7%; and `COc1ccc(-n2c(=O)c3ccccc3n(CC(=O)Nc3cc(C)on3)c2=O)cc1OC`, with -20.3%.

For `Cc1cc(-c2c(C)n([O-])c(C)c(C)[n+]2=O)ccc1F`, the “inhibition” value was -19%. With `CCOC(=O)c1c(-c2ccc(C)o2)csc1N`, the “inhibition” value is -7.66%.

As for `CCOC(=O)c1ccccc1C(=O)N1CCOCCOCCOCC1`, the “inhibition” value was -15.8%. To `COc1ccc(C(=O)Nn2c(SCC(=O)N3CCC(C)CC3)nc3ccccc3c2=O)cc1` belongs -0.43%; to `Cc1ccc2nc(C)c(CN3CCN(c4ccc([N+](=O)[O-])cc4Cl)CC3)n2c1`, 12.8%. Turning to `Cc1ccc(NS(=O)(=O)c2ccc(N3C(=O)CCC3=O)cc2)cc1`, the “inhibition” value was -30.7%. To `O=S(=O)(Nc1ccc2c(c1)nc1n2CCN(Cc2ccccc2)C1)c1ccc(F)cc1` belongs -2.47%; to `CSc1cccc(NC(=O)COc2cccc3ccccc23)c1`, 6.13%; to `O=S(=O)(NC1=NCCCCC1)c1cccs1`, -13.8%.

For the compound `O=C1CSc2ccccc2N1Cc1ccc(F)cc1`, the “inhibition” value is -25.6%.

Take `O=C(c1ccccc1S(=O)(=O)NCc1ccccc1)N1CCCC1`: the “inhibition” value was -22.7%. Take `COc1ccc(C2CC(c3ccccc3)=NN2c2ccc(/C=N/NC(=O)c3ccncc3)cc2)cc1` (stereo not drawn): the “inhibition” value is 16.4%.

On to `NC(=O)c1c(N)sc2c1CCCCC2`, for which the “inhibition” value was 12.1%. For the compound `CCOC(=O)C1=C(C)NC(=S)NC1c1ccc(OC(=O)c2ccco2)cc1` (stereo not drawn), the “inhibition” value is -2.57%. `Cn1c(C(O)c2ccc(Br)cc2)nc(Cl)c1Cl` (stereo not drawn): the “inhibition” value was -2.83%. Then `CN(C)C=NC(=O)c1[nH]c2ccc(Cl)cc2c1-c1ccccc1`, with -5.43%; and `Clc1ccc(OCCN2CCN(c3ncnc4sccc34)CC2)cc1`, with -6.81%; and `O=C(Cc1ccc(Cl)cc1)NNS(=O)(=O)c1ccc([N+](=O)[O-])cc1`, with 0%. As for `N[C@H](CSCc1ccccc1)C(=O)Nc1ccc([N+](=O)[O-])cc1`, the “inhibition” value was -8.41%. In the case of `O=C(O)CCCCCN1C(=O)c2ccc(C(=O)O)cc2C1=O`, the “inhibition” value is -20.1%. For `CCOC(=O)c1c(C)[nH]c(C)c1C(=O)CSc1ncccn1`, the “inhibition” value was -16.1%. As to `COc1ccc(NC(=O)CSc2nccn2-c2ccccc2)cc1`, the “inhibition” value is -15.4%.

For the compound `COc1cc(OC)c(NC(=O)Nc2ccc(OC)c(OC)c2)cc1Cl`, the “inhibition” value was 10.1%. On to `O=[N+]([O-])c1nn(-c2cccc(Cl)c2)n(O)c1=NCc1cccnc1`, for which the “inhibition” value is 5.14%. For `O=c1c(Cl)c(Cl)cnn1-c1ccccc1`, the “inhibition” value is 18.9%.

With `CC1(C)CC(=O)C(C=Nc2ccc(Cl)cn2)=C(O)C1`, the “inhibition” value is 7.22%. As for `Cn1cccc1CC(=O)NNC(=S)Nc1ccc(Cl)cc1`, the “inhibition” value is 8.8%. To `Cc1cn([C@H]2C[C@H](N=[N+]=[N-])[C@@H](CO)O2)c(=O)[nH]c1=O` belongs -4.31%; to `Cc1c(C)n(Cc2ccccc2)c2ncnc(NN)c12`, 9.09%. As for `CCOCc1nnc(NC(=O)COC)s1`, the “inhibition” value is -6.16%. With `O=c1c2ccccc2nnn1Cc1ccccn1`, the “inhibition” value was 4.75%. Then `c1ccc(Oc2cc(-c3ccccc3)ncn2)cc1`, with -7.11%; and `Oc1ccccc1NCC(O)Cn1ccc2ccccc21` (stereo not drawn), with 15.1%.

Turning to `Cc1ccc2nc(Cc3ccc(N)cc3)[nH]c2c1`, the “inhibition” value is 29.3%. To `COc1ccccc1NS(=O)(=O)c1cccc(C(=O)N/N=C/c2c(C)nn(-c3ccccc3)c2N2CCCC2)c1` belongs 6.1%; to `CCOc1ccc(S(=O)(=O)Nc2ccc(C(=O)N/N=C/c3c(C)nn(-c4ccccc4)c3N3CCCC3)cc2)cc1`, 17.9%; to `O=C(NC(=S)N1CCN(c2c(Cl)cccc2[N+](=O)[O-])CC1)c1cccs1`, -24%. For `Cc1ccc(C(=O)N/N=C/c2ccc([N+](=O)[O-])s2)cc1`, the “inhibition” value is -4.76%. `O=C(c1ccccc1)c1nc2ccccc2n(CCCn2c(=O)c(C(=O)c3ccccc3)nc3ccccc32)c1=O`: the “inhibition” value was -19.2%. Then `CCc1cccc(C)c1NC(=S)NCc1cccn1C`, with 21.8%. As for `COc1cccc2[nH]c3c(N4CCN(Cc5ccc6c(c5)OCO6)CC4)ncnc3c12`, the “inhibition” value was -6.03%. `O=C(NCc1ccco1)C1CC(=O)N(CCc2ccccc2)C1` (stereo not drawn): the “inhibition” value is 9.58%. Then `N#C/C(=C\c1ccc(F)c(F)c1)C(=O)NC1CCCCC1`, with -10.3%; and `CCSc1nc(C2CC2)cc(-c2cccs2)c1C#N`, with -18.4%; and `CNc1nc(Sc2ccccc2)cc(C(F)(F)F)n1`, with -12.6%.
